Molecules are shown by their SMILES. Hit rate of the full screen: of about 59,000 compounds, about 6,200 (11%) were called active. About 9% were inconclusive and are not listed. Rule as the data show it: active = max dye-equivalent concentration above about 10 nM; inconclusive = mostly about 1.1 nM to 9.6 nM; inactive = weaker than that. Only a selection was taken, and actives are over-represented in it overall.

A short description of this assay: qHTS Assay for Spectroscopic Profiling in 4-MU Spectral Region. The conditions noted are these: compound autofluorescence, 340/450 nm, 4-MU equivalents; hits give high values. The source says: NIH Molecular Libraries Screening Centers Network [MLSCN] NIH Chemical Genomics Center [NCGC] […] Occasionally, the artifactual effect may originate from the compounds own spectral or other biophysical properties which generally tend to track its assay concentration. Pre-screening/profiling the library with respect to the compounds spectral properties should help one exclude false positives early on. While the most informative fluorescent profiling data set is obtained by performing a full excitation and emission scan of each well by using a monochromator-based plate reader, such an approach is practical only on a very limited scale as scanning each well requires long time. An alternative approach, applied here, is to perform plate reader scans using selected excitation and emission wavelength pairs to generate a multidimensional relational database that correlates compound concentration and the respective relative fluorescence intensity at a given wavelength set. A standard curve of 4-methylumbelliferone (4-MU) present on each plate as six-point concentration series, was used to compute a normalized fluorescence response, termed dye-equivalent concentration, for each compound at each concentration.
NCGC Assay Protocol Summary: Buffer: 100 mM Tris buffer, pH 8.0 Dye standard plate: The wells in columns 1 through 4 of a Kalypsys polypropylene 1536-well compound plate were filled with standard solutions of fluorophore corresponding to the spectral region of interest. Solutions of 4-MU were placed in the following wells: A1, B1: 3 mM, A2, B2: 300 uM, A3, B3: 30 uM, A4, B4: zero (DMSO), C1, D1: 3 uM, C2, D2: 900 nM, C3, D3: 300 nM, C4, D4: zero (DMSO). Assay Steps: Six uL of buffer were dispensed to 1536-well Greiner black plates. Compounds and dye standards (23 nL) were transferred via Kalypsys PinTool. The plates were incubated for 15 min at room temperature, and then read on ViewLux (Perkin-Elmer) High-throughput CCD imager using 340 nm and 450 nm excitation and emission filter set. Keywords: NIH Roadmap, MLSCN, MLI, MLSMR, qHTS, NCGC, Fluorescent Profiling, 4MU, 4-MU
Background: In qHTS, concentration-response curves come from the screen itself.
Turning to `COc1cccc(Cn2c(=O)c(CCc3ccccc3)nc3cnc(N(C)C)nc32)c1`, the max dye-equivalent concentration was 22 nM (active).
The same measure for `Cc1cc(C)nc(N(C#N)CC(=O)Nc2ccccc2)n1`: “inactive”; for `COc1ccc(OCC(=O)N2CCN(C(=O)c3cccs3)CC2)cc1`: “inactive”.
Then `C=CCSC1=C(C#N)C(c2cc(Br)c(O)c(OC)c2)CC(=O)N1` (centres undefined), with “inactive”.
Then `O=C(Nc1cccc2cccnc12)c1cccc(N2C(=O)CCC2=O)c1`, with “inactive”; and `CCOC(=O)N1CCC(C(N)=O)CC1`, with “inactive”; and `CC(=O)OC(C(=O)NC1CCCCC1)c1ccccc1` (centres undefined), with “inactive”.
Regarding `CN(C)/C=C/c1c(C#N)c(=O)ncn1Cc1ccccc1`, the max dye-equivalent concentration result was “inactive”.
Then `CCCn1c(=O)c(-c2ccccc2)c(O)c2ccccc21`, with “inactive”; and `CCc1ccc(-c2nnn(Cc3nc4ccccc4s3)n2)cc1`, with “inactive”.
The same measure for `CCN1CCc2c(C#N)c(NCc3ccccc3)nc(NCCO)c2C1`: 430 nM (active).
The same measure for `O=C(O)[C@@H](O)Cc1ccccn1`: “inactive”; for `CCCCn1c(CN2CCN(CCO)CC2)nc2ccccc21`: “inactive”; for `Cc1ccccc1NC(=O)c1cc(S(=O)(=O)N2CCOCC2)cs1`: “inactive”.
`COc1ccc(NC(=O)c2c(SC)nsc2SC)cc1`: the max dye-equivalent concentration entry was “inactive”.
Regarding `Cc1noc(C)c1C(=O)Nc1ccccn1`, the max dye-equivalent concentration result is “inactive”.
Then `O=C(NCc1ccccn1)c1c(O)c2c([nH]c1=O)CCCC2`, with “inactive”; and `C/C(N)=C(\C#N)C(=O)NCCc1ccccn1`, with 46 nM (active); and `CN(Cc1ccccc1)c1nc2c(c(=O)[nH]c(=O)n2C)n1CCSc1nc2ccccc2[nH]1`, with “inactive”.
The same measure for `COC(=O)N1CCC2(CCCN(Cc3ccccc3OC)C2)CC1`: “inactive”; for `CCC(=O)Nc1nc2ccccc2n1Cc1ccccc1C`: “inactive”; for `COc1ccc(S(=O)(=O)N2CCCC(C(=O)N3CCN(C)CC3)C2)cc1C` (centres undefined): “inactive”.
With `O=C(NCc1ccco1)c1cc(-c2cccnc2)nc2ccc(Cl)cc12`, the max dye-equivalent concentration entry was “inactive”.
Then `Nc1nc2n(n1)C(c1ccco1)CC(c1ccc(Cl)c(Cl)c1)N2` (centres undefined), with “inactive”; and `Cc1ccc(-n2nc3cc(Cl)c(NC(=O)c4ccco4)cc3n2)cc1`, with 54 nM (active); and `O=C(Nc1ccc2c(c1)OCCO2)C1CCCN(c2ncccn2)C1` (centres undefined), with “inactive”.
Then `Cc1cc(NC(=O)CCC(=O)N(c2ccccc2)C(C(=O)NC2CCCC2)c2ccncc2)no1` (centres undefined), with “inactive”; and `CC1(c2ccccc2Cl)NC(=O)N(CC(=O)NC(=O)NCc2ccco2)C1=O` (centres undefined), with “inactive”.
Then `COc1ccc2oc(=O)c(C(=O)O)cc2c1`, with “inactive”.
Take `Cn1cnc2c1c(=O)n(Cc1c(Cl)cccc1Cl)c(=O)n2C`: the max dye-equivalent concentration entry was “inactive”.
Consider `COc1ccccc1CNc1ncncc1-c1cccnc1`, for which the max dye-equivalent concentration entry is “inactive”.
Then `CCC(=O)N(Cc1cc2cc(OC)ccc2[nH]c1=O)c1ccccc1C`, with 200 nM (active); and `CC(=O)c1cc2c(cc1N)OCO2`, with “inactive”.
Then `CCOC(=O)c1c(C(C#N)C#N)cc(C)nc1C`, with “inactive”.
Then `N#Cc1cccc(-c2nc3cnc(N4CCNCC4)nc3n(C3CC3)c2=O)c1`, with 300 nM (active); and `O=C(NCc1ccco1)c1nc2ncccn2n1`, with “inactive”.
As for `CCOc1ccc2nc(NCCNS(=O)(=O)c3ccccc3)c(C#N)cc2c1`, the max dye-equivalent concentration is 110 nM (active).
Then `Cc1ccc(C(=O)Nc2nnc(-c3cccs3)s2)cc1C`, with 73 nM (active); and `O=C(Nc1cc(N2CCOCC2)ncn1)NC1(C(F)(F)F)Oc2ccc(Cl)cc2O1` (centres undefined), with “inactive”; and `CCOC(=O)CN(C)Cc1c[nH]c2ccccc12`, with “inactive”.
Then `COc1ccc(-c2cc(C(F)(F)F)nc(SCCC(=O)NCc3ccco3)n2)cc1`, with “inactive”; and `COc1ccc(OC)c(C2N(c3ccccn3)C(=O)C3CCCN32)c1` (centres undefined), with “inactive”; and `COc1ccccc1N1CCN(C(=O)Cn2nnc(-c3cccs3)n2)CC1`, with “inactive”.
For the compound `O=C(CSc1nnnn1-c1ccc2c(c1)CCC2)Nc1ccc2c(c1)OCCO2`, the max dye-equivalent concentration entry is “inactive”.
The same measure for `O=C(CSc1nnc(-c2ccco2)o1)NCC(=O)c1ccccc1`: “inactive”.
Then `O=C(c1cccc(F)c1)N1CCC2(CCCN(Cc3ccncc3)C2)CC1`, with “inactive”; and `C=CCN(c1ccc(C(N)=O)cc1)S(C)(=O)=O`, with “inactive”; and `COc1ccc2oc(=O)c(C(=O)N3CCN(c4ccccc4F)CC3)cc2c1`, with 39 nM (active).
The same measure for `COc1ccccc1-c1cc(NCc2cccs2)ncn1`: “inactive”; for `C[C@H](NC(=O)OC(C)(C)C)c1nnc(SCC(=O)Nc2ccc(Br)cc2)o1`: “inactive”; for `Cn1c(=O)[nH]c(=O)c2c1nc(Br)n2CCCCSc1nc2ccccc2o1`: “inactive”.
Consider `C=CCNC(=O)c1ccc(C)c(Br)c1`, for which the max dye-equivalent concentration entry is “inactive”.
The same measure for `Cc1ccc2nc(S(=O)(=O)O)[nH]c2c1`: “inactive”; for `Cn1nnnc1SCC(=O)N1CCN(C(c2ccccc2)c2ccccc2)CC1`: “inactive”; for `O=C(c1cc(C(F)(F)F)cc(C(F)(F)F)c1)N1CCC2(CC1)CN(c1ccncc1)C2`: “inactive”.
With `c1ccc(-n2ncc3c(N4CCCC4)ncnc32)cc1`, the max dye-equivalent concentration result is “inactive”.
Turning to `Cn1c(/C(C#N)=C2/CCCCCN2)nc2ccccc21`, the max dye-equivalent concentration was 22 nM (active).
`C=CCn1c(C2CC(=O)N(c3ccc(C)cc3)C2)nc2ccccc21` (centres undefined): the max dye-equivalent concentration result was “inactive”.
The same measure for `Cc1nc2cnc(N3CCN(C)CC3)nc2n(CCC#N)c1=O`: “inactive”; for `COC(=O)C(C)N(C#N)c1nc(C)nc(C)n1` (centres undefined): “inactive”; for `CC(C)(C)OC(=O)c1c(N)n(CCCN2CCCC2=O)c2nc3ccccc3nc12`: 6400 nM (active).
On to `Cn1c(=O)n(C)c2cc(C(=O)Nc3ccc4c(c3)OCO4)ccc21`, for which the max dye-equivalent concentration result is “inactive”.
The same measure for `Oc1ccc(Cn2cc[nH]c2=S)cc1`: “inactive”.
Consider `C#CCNc1nc(C(C)C)nc2c1nnn2Cc1ccccc1F`, for which the max dye-equivalent concentration entry is “inactive”.
`COc1ccc(CNC(=O)c2c(C)cc(=O)oc2C)cc1OC`: the max dye-equivalent concentration result was “inactive”.
For the compound `CCOC(=O)C1=C(C)NC(C)=C(C(=O)OCC)C1c1ccccn1`, the max dye-equivalent concentration was 290 nM (active).
Then `CCN1C(=O)C(C(=O)NC(C)c2ccccc2)C2CC1(C)Oc1ccccc12` (centres undefined), with “inactive”; and `COCCNC(=O)C(c1ccc(C)o1)N(Cc1ccccc1)C(=O)Cn1nnc2ccccc21` (centres undefined), with “inactive”; and `CCCN1CC=C2C(C#N)=C(N)C(C#N)(C#N)C(c3cc(OC)ccc3OC)C2C1` (centres undefined), with 120 nM (active).
On to `O=c1[nH]nc(Cc2ccccn2)c2ccccc12`, for which the max dye-equivalent concentration result is “inactive”.
The same measure for `COCCNc1nc(-n2nc(C)cc2C)nc2sc3c(c12)CCCC3`: 920 nM (active); for `CCN(CC)CCCN1C(=O)C(=O)/C(=C(/O)c2c(C)nc3ccccn23)C1c1ccc(C)o1` (centres undefined): “inactive”; for `Cc1cn(C2C=CC(CO)O2)c(=O)[nH]c1=O` (centres undefined): “inactive”.
The same measure for `Cc1ccc(C)c(NC(=O)C2CC(=O)N(C(C)C)C2)c1` (centres undefined): “inactive”; for `Nc1nonc1-c1noc(-c2ccc(Br)o2)n1`: “inactive”; for `COc1ccc2[nH]c3ccc(OC)cc3c2c1`: 200 nM (active).
Then `CC(C)OCCCNc1nc2c(c(=O)n(Cc3ccccc3F)c(=O)n2C)n1C`, with “inactive”.
In the case of `c1ccc(-c2oc3ncnc(N4CCOCC4)c3c2-c2ccccc2)cc1`, the max dye-equivalent concentration was 11 nM (active).
Then `Cc1nonc1OCCn1nnnc1N`, with “inactive”; and `C=CCOc1ccc(C2/C(=C(\O)c3c(C)[nH]c(C(=O)OC)c3C)C(=O)C(=O)N2CCN(C)C)cc1` (centres undefined), with “inactive”; and `CCCCC(=O)Nc1cc(C)c2c(=O)oc3ccccc3c2n1`, with “inactive”.
Turning to `N#Cc1ccc(COC(=O)Cn2nnc(-c3ccccc3)n2)cc1`, the max dye-equivalent concentration result is “inactive”.
The same measure for `Cc1cccc2cc(CN(Cc3cccs3)C(c3nnnn3C3CCCC3)C(C)C)c(=O)[nH]c12` (centres undefined): “inactive”; for `O=C(CN(Cc1ccccc1)C(=O)c1ccc2c(c1)OCCO2)NCc1ccc2c(c1)OCO2`: “inactive”.
Then `Cc1nc2cnc(Nc3ccccc3)nc2n(C[C@H]2CCCO2)c1=O`, with “inactive”.
Consider `CC1CCCN(c2ccc(C(=O)NCCc3ccccc3)cn2)C1` (centres undefined), for which the max dye-equivalent concentration entry is “inactive”.
Then `Cn1c(C(=O)NCCN2CCc3ccccc3C2)cc2c(=O)[nH]c3ccccc3c21`, with “inactive”; and `CSc1ccc(-c2c(C#N)c(N)nc3c2c(C)nn3-c2ccccc2)cc1`, with 360 nM (active).
Then `CCCN(CCC)CCNC(=O)c1cc2c(C)nc3ccccc3c2o1`, with 17 nM (active); and `Cc1cccn2c(=O)c3cc(C#N)c(=O)n(CCCN4CCOCC4)c3nc12`, with 8300 nM (active).
As to `Cc1noc(C)c1C(=O)OCC(=O)/C=C1\N(C)c2ccccc2C1(C)C`, the max dye-equivalent concentration is 150 nM (active).
In the case of `CC1(C)CCCC2=C1CC1C(=O)N(c3ccccc3)C(=O)C1C2` (centres undefined), the max dye-equivalent concentration entry is “inactive”.
As to `COc1ccc(C[C@H](N)C(=O)N[C@@H]2[C@H](O)[C@H](n3cnc4c(N(C)C)ncnc43)O[C@@H]2CO)cc1`, the max dye-equivalent concentration result is “inactive”.
Then `O=c1c(-c2cccs2)nc2cnc(Oc3ccccc3)nc2n1-c1ccccc1`, with 18 nM (active); and `CS(=O)(=O)N1CCCC(C(=O)N2CCOCC2)C1` (centres undefined), with “inactive”; and `c1coc(CNc2ncnc3ccccc23)c1`, with “inactive”.
Then `Cn1cccc1C(=O)NC(=O)COC(=O)Cc1coc2ccc3ccccc3c12`, with 30 nM (active); and `O=C(CSc1nc2ccccc2o1)N1CCN(c2ccccc2)CC1`, with “inactive”.
Then `Cc1cc(C)c(C#N)c(SCc2ccc3c(c2)OCO3)n1`, with “inactive”.
Take `COc1cc(C2C3C(=O)N(c4ccccc4)C(=O)C3ON2c2ccccc2)ccc1O` (centres undefined): the max dye-equivalent concentration result was “inactive”.
Then `CCOc1ccc(C(C)C)cc1S(=O)(=O)n1nc(C)cc1C`, with “inactive”; and `Cc1ccc2cc3cc(C(=O)N4CCCCCC4)oc3nc2c1`, with 12 nM (active).
In the case of `O=C(CCc1ccccc1)Nc1ccc(NC(=O)C2CC2)nc1`, the max dye-equivalent concentration result is “inactive”.
The same measure for `Cc1ccsc1CNn1cnnc1SCc1ccccc1F`: “inactive”; for `O=C(O)[C@@H]1[C@@H](C(=O)O)[C@]23C[C@@]2(C(=O)O)[C@]2(C(=O)O)CCC3=C3CCCC312`: “inactive”.
Then `CCCCn1nnnc1NCc1cc(OC)c(OC)c(OC)c1`, with “inactive”; and `CCOC(=O)c1c(NC(=O)c2cccs2)sc(C)c1C`, with 190 nM (active).
Then `O=S(=O)(NCc1ccc2c(c1)OCO2)c1cccc2nsnc12`, with “inactive”; and `CCCC(=O)Nc1cccc(-c2cn3ccsc3n2)c1`, with “inactive”.

These data come from PubChem BioAssay AID589 (National Center for Advancing Translational Sciences (NCATS), 2007).
